From ChEMBL document CHEMBL3988442, “University of Dundee, Small-Polar-MMV Screening Library” (2021) come the findings set out here.

For some of these results: Measured potencies and affinities stand elsewhere.

What all share (set-up): scale not given: direction of the effect not stated beside the values
Test [1] deals with Protein translocase subunit SecA (Escherichia coli (strain K12)) (UniProt P10408). In words: Assay to Identify E. coli SecA ATPase Inhibitors. It is filed as functional. To be noted: 30 µM.
Protein translocase subunit SecA (Escherichia coli (strain K12)), sequence (P10408 whole entry): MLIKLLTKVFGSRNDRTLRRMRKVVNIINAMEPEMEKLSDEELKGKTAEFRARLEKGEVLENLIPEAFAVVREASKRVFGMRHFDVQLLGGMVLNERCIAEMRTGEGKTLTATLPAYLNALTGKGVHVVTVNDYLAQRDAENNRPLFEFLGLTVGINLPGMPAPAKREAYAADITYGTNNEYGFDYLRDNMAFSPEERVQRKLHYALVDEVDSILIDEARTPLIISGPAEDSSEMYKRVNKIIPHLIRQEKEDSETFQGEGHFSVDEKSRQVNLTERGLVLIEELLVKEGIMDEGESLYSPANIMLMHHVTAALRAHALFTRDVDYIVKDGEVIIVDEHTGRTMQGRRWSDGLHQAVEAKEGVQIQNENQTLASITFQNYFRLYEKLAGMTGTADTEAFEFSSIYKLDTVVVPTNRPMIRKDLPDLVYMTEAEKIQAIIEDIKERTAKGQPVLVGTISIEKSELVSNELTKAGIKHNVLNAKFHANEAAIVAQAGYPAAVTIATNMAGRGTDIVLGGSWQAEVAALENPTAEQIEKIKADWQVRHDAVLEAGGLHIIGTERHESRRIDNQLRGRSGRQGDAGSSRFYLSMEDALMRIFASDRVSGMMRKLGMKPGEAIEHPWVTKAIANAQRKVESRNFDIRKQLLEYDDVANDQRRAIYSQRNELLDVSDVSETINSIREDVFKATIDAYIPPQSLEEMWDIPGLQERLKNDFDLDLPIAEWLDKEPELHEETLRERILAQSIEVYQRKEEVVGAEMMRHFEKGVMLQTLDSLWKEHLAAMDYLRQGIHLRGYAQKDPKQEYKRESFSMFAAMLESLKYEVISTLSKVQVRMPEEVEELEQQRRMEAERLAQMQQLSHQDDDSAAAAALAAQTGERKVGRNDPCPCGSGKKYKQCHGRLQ
Test [2] addresses T1, Ubiquitin-activating enzyme e1, putative (Leishmania donovani (strain BPK282A1)) (UniProt E9BSI1).
T1 sequence (whole entry): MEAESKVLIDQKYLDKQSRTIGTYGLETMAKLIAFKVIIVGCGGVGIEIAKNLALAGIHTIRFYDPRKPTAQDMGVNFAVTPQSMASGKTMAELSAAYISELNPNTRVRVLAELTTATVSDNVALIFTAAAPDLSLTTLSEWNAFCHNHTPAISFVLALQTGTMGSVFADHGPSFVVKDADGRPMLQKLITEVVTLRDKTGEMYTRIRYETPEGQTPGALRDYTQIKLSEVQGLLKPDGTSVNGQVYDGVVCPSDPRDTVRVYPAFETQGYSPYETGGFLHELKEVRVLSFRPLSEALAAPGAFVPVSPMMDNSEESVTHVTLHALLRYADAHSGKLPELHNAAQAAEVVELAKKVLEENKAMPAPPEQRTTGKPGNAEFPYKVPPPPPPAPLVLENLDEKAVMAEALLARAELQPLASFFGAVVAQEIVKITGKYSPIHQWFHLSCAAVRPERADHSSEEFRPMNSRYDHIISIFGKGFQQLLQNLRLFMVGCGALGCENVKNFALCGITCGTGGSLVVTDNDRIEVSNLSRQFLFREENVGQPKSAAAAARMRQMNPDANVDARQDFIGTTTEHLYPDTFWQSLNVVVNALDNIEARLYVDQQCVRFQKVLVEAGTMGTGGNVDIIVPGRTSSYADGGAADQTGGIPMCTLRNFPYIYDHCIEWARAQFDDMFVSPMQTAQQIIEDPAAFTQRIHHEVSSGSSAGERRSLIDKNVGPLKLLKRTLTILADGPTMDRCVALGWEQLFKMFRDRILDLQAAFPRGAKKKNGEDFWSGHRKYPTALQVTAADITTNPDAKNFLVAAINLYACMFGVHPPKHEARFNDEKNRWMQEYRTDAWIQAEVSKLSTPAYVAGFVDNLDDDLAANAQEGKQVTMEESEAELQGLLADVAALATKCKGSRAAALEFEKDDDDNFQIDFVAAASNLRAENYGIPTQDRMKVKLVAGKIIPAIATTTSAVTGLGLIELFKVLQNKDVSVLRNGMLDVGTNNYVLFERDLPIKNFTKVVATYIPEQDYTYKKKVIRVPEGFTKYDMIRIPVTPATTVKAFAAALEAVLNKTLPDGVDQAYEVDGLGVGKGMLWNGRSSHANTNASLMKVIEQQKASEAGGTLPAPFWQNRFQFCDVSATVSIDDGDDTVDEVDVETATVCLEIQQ
The test can be described thus: Leishmania donovani Ubiquitin Activating Enzyme (LdE1). Format: functional. To be noted: 30 µM.

The target of test [3] is AMP-activated protein kinase, AMPK (Homo sapiens) (UniProt P54646+O43741+P54619+Q9UGJ0+Q9Y478+Q13131+Q9UGI9). In words: AMP-dependent Kinase enzyme assay. An in vitro enzyme assay that detects ADP turnover that is directly proportional to AMPK activity. This uses naive AMPK that is activated during the assay with MK-8722. Format: functional. The conditions noted are these: 30 µM.

Test [4] deals with Sialic acid-binding Ig-like lectin 9 (Homo sapiens) (UniProt Q9Y336). In words: Hs-Siglec9 ALPHAscreen SOP 20170721. To be noted: 10 µM. Background: Bead proximity is the source of the signal in Alpha formats.
Sialic acid-binding Ig-like lectin 9 (Homo sapiens), sequence (Q9Y336 whole entry): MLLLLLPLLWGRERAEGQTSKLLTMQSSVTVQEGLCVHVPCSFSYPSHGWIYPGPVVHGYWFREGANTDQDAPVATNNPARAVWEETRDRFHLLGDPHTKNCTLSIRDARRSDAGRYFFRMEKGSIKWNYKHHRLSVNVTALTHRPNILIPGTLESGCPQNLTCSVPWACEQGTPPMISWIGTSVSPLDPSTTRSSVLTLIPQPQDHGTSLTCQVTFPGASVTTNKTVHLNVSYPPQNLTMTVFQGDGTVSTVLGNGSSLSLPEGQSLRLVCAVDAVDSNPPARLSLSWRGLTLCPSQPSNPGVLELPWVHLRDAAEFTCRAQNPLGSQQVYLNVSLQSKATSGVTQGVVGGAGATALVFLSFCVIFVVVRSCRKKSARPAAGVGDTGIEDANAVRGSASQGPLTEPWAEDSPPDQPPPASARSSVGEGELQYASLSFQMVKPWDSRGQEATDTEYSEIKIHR
For the next test, the system named is Trypanosoma cruzi. In words: Trypanosoma cruzi phosphomannomutase and mannose-1-phosphate guanylyltransferase assay. The conditions noted are these: 10 µM. Format: functional.
For test [5], the target named is T2, Arginase-2, mitochondrial (Homo sapiens) (UniProt P78540).
T2 sequence (whole entry): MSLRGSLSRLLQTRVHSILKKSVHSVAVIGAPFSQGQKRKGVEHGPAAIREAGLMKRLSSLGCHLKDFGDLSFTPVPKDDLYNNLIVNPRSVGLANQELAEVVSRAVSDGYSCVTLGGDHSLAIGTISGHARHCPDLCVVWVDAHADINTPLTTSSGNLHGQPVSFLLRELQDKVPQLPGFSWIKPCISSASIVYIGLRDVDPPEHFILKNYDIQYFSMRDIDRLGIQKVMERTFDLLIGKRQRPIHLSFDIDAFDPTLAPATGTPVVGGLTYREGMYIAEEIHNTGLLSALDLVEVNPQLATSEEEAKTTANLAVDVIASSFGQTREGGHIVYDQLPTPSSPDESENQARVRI
In words: in vitro enzyme assay to detect the production of urea directly proportional to the activity of Arginase II. Note: in the data most compounds retested in dose-response had high values. Format: functional. The conditions noted are these: 33.3 µM.

In test [6] the target is T3, Proteasome subunit beta (Trypanosoma cruzi) (UniProt O96673).
T3 sequence (whole entry): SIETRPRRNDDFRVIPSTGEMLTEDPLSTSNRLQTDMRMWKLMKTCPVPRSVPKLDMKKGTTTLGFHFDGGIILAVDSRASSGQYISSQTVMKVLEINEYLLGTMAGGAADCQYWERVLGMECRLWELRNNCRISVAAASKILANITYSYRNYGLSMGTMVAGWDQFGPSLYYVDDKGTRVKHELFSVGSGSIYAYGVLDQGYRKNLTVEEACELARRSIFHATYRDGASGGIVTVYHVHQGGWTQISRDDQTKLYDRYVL
In words: Trypanosoma cruzi proteasome chymotrypsin-like activity (TcProtChymo) assay. Note: in the data most compounds retested in dose-response had high values. Format: functional. The conditions noted are these: 9.37 µM.

A further test is filed under the species Homo sapiens. The test can be described thus: To identify inhibition of the IFN signalling (Jak-Stat) pathway via expression of an eGFP reporter gene under the control of an IFN-stimulated response element (ISRE) containing MxA promoter. It is filed as functional. The conditions noted are these: 30 µM. A general note: In a reporter assay the amount or activity of a reporter protein is the signal.

Test [7] addresses T4, Tyrosyl-tRNA synthetase, putative (Trypanosoma cruzi (strain CL Brener)) (UniProt Q4DSP6).
T4 sequence (whole entry): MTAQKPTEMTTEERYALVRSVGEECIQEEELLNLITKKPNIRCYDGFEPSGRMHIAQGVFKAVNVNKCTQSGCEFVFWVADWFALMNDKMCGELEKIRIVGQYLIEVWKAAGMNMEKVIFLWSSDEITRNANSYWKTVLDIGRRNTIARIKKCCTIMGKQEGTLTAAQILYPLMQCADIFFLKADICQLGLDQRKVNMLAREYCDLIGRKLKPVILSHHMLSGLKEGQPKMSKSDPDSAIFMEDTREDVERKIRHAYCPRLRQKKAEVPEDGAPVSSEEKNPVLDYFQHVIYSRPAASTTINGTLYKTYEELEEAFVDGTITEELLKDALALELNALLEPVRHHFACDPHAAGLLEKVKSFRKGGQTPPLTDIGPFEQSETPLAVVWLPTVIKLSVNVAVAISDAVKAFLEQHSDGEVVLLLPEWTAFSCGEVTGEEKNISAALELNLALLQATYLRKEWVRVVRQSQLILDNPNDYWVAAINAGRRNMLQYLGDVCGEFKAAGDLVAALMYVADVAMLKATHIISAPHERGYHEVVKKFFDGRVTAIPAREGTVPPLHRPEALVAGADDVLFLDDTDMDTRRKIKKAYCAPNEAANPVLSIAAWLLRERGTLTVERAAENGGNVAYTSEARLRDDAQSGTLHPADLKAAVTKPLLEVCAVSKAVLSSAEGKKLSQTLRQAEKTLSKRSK
The test can be described thus: Trypanosoma cruzi tyrosyl tRNA synthetase (TcYRS) _High Tyrosine SOP. Note: in the data most compounds retested in dose-response had high values. To be noted: 30 µM. Format: functional.

The target in test [8] is T4, Tyrosyl-tRNA synthetase, putative (Trypanosoma cruzi (strain CL Brener)). In words: Trypanosoma cruzi tyrosyl tRNA synthetase (TcYRS) SOP. The conditions noted are these: 30 µM. It is filed as functional.
Test [9] addresses Chromo domain-containing protein 1 (Saccharomyces cerevisiae (strain ATCC 204508 / S288c) (Baker's yeast)) (UniProt P32657). The test can be described thus: ScCHD-1 Enzyme Inhibition Assay. Note: in the data most compounds retested in dose-response had high values. The conditions noted are these: 30 µM. It is filed as functional.

Chromo domain-containing protein 1 (Saccharomyces cerevisiae (strain ATCC 204508 / S288c) (Baker's yeast)), sequence (P32657 whole entry, the tested form may be a part): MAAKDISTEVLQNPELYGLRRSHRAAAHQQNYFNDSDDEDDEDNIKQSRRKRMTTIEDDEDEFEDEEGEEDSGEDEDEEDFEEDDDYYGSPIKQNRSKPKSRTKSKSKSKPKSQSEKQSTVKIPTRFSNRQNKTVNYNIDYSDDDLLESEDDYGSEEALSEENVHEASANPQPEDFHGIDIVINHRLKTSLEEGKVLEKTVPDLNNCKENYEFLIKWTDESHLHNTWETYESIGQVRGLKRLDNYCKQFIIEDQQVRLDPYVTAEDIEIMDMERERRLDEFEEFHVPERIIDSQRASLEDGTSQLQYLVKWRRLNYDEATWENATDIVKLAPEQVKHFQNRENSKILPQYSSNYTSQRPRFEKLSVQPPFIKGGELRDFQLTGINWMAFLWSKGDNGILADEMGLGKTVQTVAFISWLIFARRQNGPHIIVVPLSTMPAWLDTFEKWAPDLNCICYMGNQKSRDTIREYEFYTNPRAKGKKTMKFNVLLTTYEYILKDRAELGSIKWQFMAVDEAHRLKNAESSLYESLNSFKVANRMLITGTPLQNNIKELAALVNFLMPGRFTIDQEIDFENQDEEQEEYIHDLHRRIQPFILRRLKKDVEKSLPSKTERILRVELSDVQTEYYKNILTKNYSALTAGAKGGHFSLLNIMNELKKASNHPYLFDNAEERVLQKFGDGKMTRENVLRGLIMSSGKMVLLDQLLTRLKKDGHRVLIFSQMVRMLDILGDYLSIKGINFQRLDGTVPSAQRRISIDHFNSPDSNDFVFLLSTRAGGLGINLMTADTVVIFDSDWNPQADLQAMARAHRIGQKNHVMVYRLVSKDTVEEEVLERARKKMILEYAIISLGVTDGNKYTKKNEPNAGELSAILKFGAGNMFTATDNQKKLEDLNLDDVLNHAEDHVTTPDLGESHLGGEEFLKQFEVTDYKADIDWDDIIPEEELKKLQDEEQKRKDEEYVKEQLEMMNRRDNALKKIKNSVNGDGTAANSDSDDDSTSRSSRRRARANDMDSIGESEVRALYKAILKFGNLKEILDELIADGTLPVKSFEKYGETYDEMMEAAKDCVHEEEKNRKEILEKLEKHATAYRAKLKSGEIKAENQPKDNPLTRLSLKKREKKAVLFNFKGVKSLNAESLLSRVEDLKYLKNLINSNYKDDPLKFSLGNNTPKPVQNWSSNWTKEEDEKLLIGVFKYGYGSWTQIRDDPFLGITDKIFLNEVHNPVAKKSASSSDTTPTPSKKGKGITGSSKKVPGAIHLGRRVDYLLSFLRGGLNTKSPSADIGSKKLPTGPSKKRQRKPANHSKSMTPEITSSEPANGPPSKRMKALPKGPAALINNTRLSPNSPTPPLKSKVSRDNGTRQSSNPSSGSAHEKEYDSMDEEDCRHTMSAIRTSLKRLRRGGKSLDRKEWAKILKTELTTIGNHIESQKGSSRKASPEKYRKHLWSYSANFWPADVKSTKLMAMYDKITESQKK

Take `Cc1nc(-c2ccccc2)n(CC(=O)N(C(C)C)C(C)C)n1`: the Percent Effect is -0.812% in [1]; 18.9% in [2]; -12.1% in test [3]; 5.09% in [4]; 3.68% in the test with Trypanosoma cruzi; -9.62% in [5]. The Percent Effect in test [6] is 15.3%; in the test listed under Homo sapiens it was 14.6%; in [7] it was 9.36%; in test [8], 23.5%; in test [9] it was -8.42%.

`CN(C)C(=O)CN(C)C(=O)c1cnc(Cc2ccc(F)cc2)s1`: the Percent Effect is -5.52% in [1]; 0% in test [2]; -1.38% in test [3]; -1.9% in [4]; -1.07% in the test on Trypanosoma cruzi; 3.12% in [5]. The Percent Effect in [6] was 17.8%; in the test filed under Homo sapiens it was -4.01%; in [7], 0.546%; in test [8] it was 8.64%; in [9] it was -7.08%.

With `Cc1nc[nH]c1-c1nc2cc(S(=O)(=O)N3CCCC3)ccc2n1C`, the Percent Effect was -4.38% in [1]; 11% in test [2]; 12.9% in test [3]; 8.67% in test [4]; 6.86% in the test with Trypanosoma cruzi; 20% in [5]. In addition, the Percent Effect in test [6] was 8.16%; in the test filed under Homo sapiens, 24.3%; in [7], 7.53%; in [8], 17.5%; in test [9] it was -5.76%.

`CC(NC(=O)c1cccs1)C(=O)NCc1cccnc1N1CCCCC1` (stereo unspecified): the Percent Effect in test [1] is -5.05%; in test [2] it was 15.6%; in test [3], 4.11%; in test [4], 3.01%; in the test with Trypanosoma cruzi it was -3.93%; in test [5], 0.712%. The Percent Effect in test [6] is 9.46%; in the test listed under Homo sapiens, 10.2%; in test [7], 1.94%; in test [8], 7.32%; in test [9], -4.16%.

For `Cc1ccc(CCNC(=O)N2CCCC(Cc3nccn3C)C2)cn1` (stereo unspecified), the Percent Effect is -5.16% in [1]; 0% in test [2]; -1.4% in test [3]; 2.27% in [4]; 4.49% in the test with Trypanosoma cruzi; -2.5% in test [5]. Moreover, the Percent Effect in test [6] was 9.89%; in the test listed under Homo sapiens, 16.9%; in [7] it was 7.92%; in test [8] it was 13.4%; in test [9], -0.907%.

On to `O=c1nc(SCc2cccnc2)c2c(n1CCO)CCC2`, for which the Percent Effect was -1.99% in test [1]; 13.7% in test [2]; -3.57% in test [3]; 7.9% in test [4]; 0.588% in the test on Trypanosoma cruzi; 5% in test [5]. For the same compound, the Percent Effect in test [6] was 15.8%; in the test filed under Homo sapiens, 16.7%; in [7] it was 6.45%; in test [8], 15%; in [9], -7.2%.

For `COCCCN(CCOC)C(=O)Nc1ccc(C)cc1C`, the Percent Effect is -4.88% in test [1]; -7.89% in test [2]; -30.8% in [3]; -2.12% in test [4]; -2.63% in the test with Trypanosoma cruzi; 3.55% in [5]. Besides, the Percent Effect in test [6] is 2.01%; in the test listed under Homo sapiens, -18.5%; in test [7] it was -2.13%; in [8] it was -2.6%; in [9], 6.01%.

For `Cc1cc(CN2CCN(C(=O)Nc3cccnc3)CC2)on1`, the Percent Effect in [1] is -2.38%; in [2], 15.8%; in [3] it was -3.05%; in test [4], 8.98%; with Trypanosoma cruzi it was -2.63%; in [5], 4.6%. Also, the Percent Effect in test [6] is 4.51%; in the test filed under Homo sapiens, -11.1%; in [7], 6.37%; in test [8], 17.1%; in test [9], -2.69%.

In the case of `CCn1ccnc1CN1CCN(CC(=O)NC(=O)NC2CC2)CC1`, the Percent Effect is -0.559% in [1]; 13.2% in test [2]; 1.1% in test [3]; 4.6% in test [4]; 3.95% in the test on Trypanosoma cruzi; 0% in test [5]. Also, the Percent Effect in test [6] is 16.5%; in the test filed under Homo sapiens it was -2.49%; in test [7], 8.33%; in [8] it was 19.5%; in test [9], -6.48%.

Regarding `CC(=O)N1CCN(C)CC(COCc2ccccc2)C1` (stereo unspecified), the Percent Effect in [1] was -5.71%; in [2], 12.2%; in test [3], 7.92%; in test [4] it was 3.51%; in the test on Trypanosoma cruzi, 4.54%; in [5] it was -2.09%. The Percent Effect in test [6] was -1.09%; in the test filed under Homo sapiens, 6.97%; in [7], 4.3%; in test [8], 6.49%; in test [9], -11.4%.

With `Cc1ncc(C)c(N2CCCC(CO)(Cc3cccc(Cl)c3)C2)n1` (stereo unspecified), the Percent Effect in test [1] is -3.59%; in [2] it was 13%; in test [3], 3.66%; in test [4], 15.9%; in the test on Trypanosoma cruzi, 5.61%; in [5] it was 9.65%. Moreover, the Percent Effect in test [6] was 13.1%; in the test listed under Homo sapiens, 34%; in [7], 7.53%; in [8], 13.6%; in test [9] it was -6.49%.
